Screening results deposited in PubChem BioAssay by The Scripps Research Institute Molecular Screening Center.
FBW7 activator = human FBW7 E3 ligase activation, primary screen; normalized activity (activation), % at 26.1 µM; AlphaScreen FBW7–phospho-cyclin E peptide binding, activator screen; Q969H0; hit rate 0.13% among 650,000; AID 1259310; in the data active = normalized activity above about 1.9%;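 also: purified mutant Fbw7 with reduced substrate affinity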
GPR151 activ = human GPR151 activation; PathHunter beta-arrestin GPR151 cells, luminescence; activation, % at 11.2 µM; hit rate 1% among 650,000; in the data active = activation above about 4.9%;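 also: 0% = median of compound wells and 100% = cells with positive control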
TEAD-YAP block = TEAD-YAP interaction inhibition; HEK-TIYL cells, TEAD-Gal4/YAP UAS-luciferase luminescence; hit rate 1.4% among 640,000; AID 1259422; inhibition, % at 9.12 µM; in the data active = inhibition above about 32%;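 also: 0% = median of test compound wells and 100% = reference inhibitor wells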
MITF inh = human MITF inhibition, primary screen; O75030; AlphaScreen MITF homodimerization, bead proximity signal; inhibition, % at 2.6 µM; hit rate 0.91% among 650,000; AID 1259374; in the data active = inhibition above about 50%;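 also: 0% = vehicle wells with protein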
Target sequence (O75030 whole entry, looked up): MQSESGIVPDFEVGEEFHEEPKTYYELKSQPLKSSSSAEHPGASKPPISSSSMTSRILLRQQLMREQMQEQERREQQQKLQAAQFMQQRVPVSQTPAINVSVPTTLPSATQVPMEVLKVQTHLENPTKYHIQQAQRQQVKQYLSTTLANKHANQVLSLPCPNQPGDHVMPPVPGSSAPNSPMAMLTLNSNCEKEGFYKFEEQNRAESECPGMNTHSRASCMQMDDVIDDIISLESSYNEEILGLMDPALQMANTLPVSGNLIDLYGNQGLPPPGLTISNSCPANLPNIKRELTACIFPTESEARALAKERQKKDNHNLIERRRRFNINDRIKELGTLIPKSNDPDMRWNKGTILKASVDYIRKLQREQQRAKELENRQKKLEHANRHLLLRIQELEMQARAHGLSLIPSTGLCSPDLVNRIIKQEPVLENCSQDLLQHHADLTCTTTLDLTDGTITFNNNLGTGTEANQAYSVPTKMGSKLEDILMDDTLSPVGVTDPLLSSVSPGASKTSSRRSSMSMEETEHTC
MITF inh conf = confirmation of human MITF inhibitors. shares compounds with MITF inh. AlphaScreen MITF homodimerization, biotin/His-MITF beads. inhibition, % at 2.6 µM. hit rate 16% among 4,700. AID 1259372;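 active = inhibition above a cutoff derived from the DMSO control wells, cut at about 28% in these data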;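 also: 0% = MITF dimer wells with DMSO only; inhibitors lower the bead chemiluminescence by keeping MITF from dimerizing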
AS interf DR = optically interferes with AlphaScreen signal in dose response. hit rate 6% among 480. AlphaScreen optical interference counterscreen, cell-free. shares compounds with MITF inh. AID 1259373. IC50, µM; call rule not given here
AS interf ctr = optically interferes with AlphaScreen signal; inhibition, % at 2.6 µM; LysRS AlphaScreen counterscreen, signal interference, triplicate; shares compounds with MITF inh; AID 1259376; hit rate 7.6% among 4,700;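 active = inhibition above a cutoff derived from the DMSO control wells, cut at about 30% in these data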
* marks the source's active call; other numbers are inactive results; nt = not tested or not shown. A selection: hits, their analogues and other compounds. The true share with any hit is near 3.5%.

SMILES	FBW7 activator	GPR151 activ	TEAD-YAP block	MITF inh	MITF inh conf	AS interf ctr	others
CC(=O)Nc1ccc(NC2=C(N3CCOCC3)C(=O)c3ccccc3C2=O)cc1	-0.1	-1.3	-4.9	10.8	nt	nt
Nc1nc(SCC(=O)Nc2cc([N+](=O)[O-])ccc2F)n[nH]1	-0.3	1.4	7.0	50.9*	1.5	1.9
Cc1cc(O)c(C=O)c2c1C(=O)Oc1c(C)c(O)c3c(c1O2)C(O)OC3=O (configuration not stated)	-0.2	0.4	-5.8	25.3	nt	nt
O=C(NCc1cccc(Cl)c1)C1CCN(Cc2cccnc2)CC1	-0.1	0.4	5.2	5.2	nt	nt
C=CCc1ccc(OCCOCCN2CCN(CC)CC2)c(OC)c1	-0.3	-1.0	-10.8	65.3*	13.9	14.6
N#Cc1ccccc1NC(=O)c1ccc(S(=O)(=O)N2CCOCC2)cc1	0.0	0.1	-10.9	54.6*	-12.0	-6.5
O=[N+]([O-])c1ccccc1CN1CCN(CCOCCO)CC1	-0.1	0.0	-1.1	61.8*	19.1	0.7
Cc1cc(/C=C2/C(=N)N3C(=NC2=O)SN=C3S(C)(=O)=O)c(C)n1-c1cccc(F)c1	-0.1	0.5	-1.2	-3.2	nt	nt
COc1ccc(CN2CCN(Cc3ccc(O)cc3)CC2CCO)c(C)c1C (configuration not stated)	0.0	-2.0	11.4	0.4	nt	nt
COc1ccccc1CN1CCN(Cc2cccc(OC)c2OC)CC1	0.0	1.5	-2.5	86.2*	4.9	16.6
CCOc1ccc(CNC(=O)CN2C(=O)C(CC)Sc3ccccc32)cc1OC (configuration not stated)	0.1	0.4	8.6	50.8*	17.5	7.5
CSc1ccccc1NC/C=C/c1ccc([N+](=O)[O-])o1	-0.2	1.8	7.0	8.0	nt	nt
CC(Oc1ccc2c(C(F)(F)F)cc(=O)oc2c1)C(=O)NN (configuration not stated)	-0.2	3.5	0.6	57.8*	44.2*	-4.4	AS interf DR=>6.56
O=C(CNC1CCCCCC1)Nc1ccccc1N1CCOCC1	0.0	0.5	3.8	26.7	nt	nt
O=C(O)Cn1nnc(-c2ccc(C(F)(F)F)cc2)n1	0.1	0.2	0.0	-4.7	nt	nt
Cc1[nH]c(=O)[nH]c1C(=O)CCCCC(=O)OCC(=O)c1ccc(Br)cc1	-1.0	1.4	7.7	114.5*	112.3*	92.9*
COc1ccc(C2CCN(Cc3cccnc3)CC2)cc1	0.2	0.1	2.0	64.0*	10.1	9.2
COc1ccc(CN2CCN(Cc3ccc(OC)c(Br)c3)CC2)cc1	-0.1	-0.5	9.8	62.2*	14.0	-3.0
Cc1ccc2oc(-c3cc(N)ccc3Cl)nc2c1	-0.2	-4.0	-45.8	1.6	nt	nt
CCOC(=O)Cn1c(CCC(=O)O)ccc1-c1ccc(Br)cc1	0.0	0.2	1.3	2.5	nt	nt
Cc1ccc(S(=O)(=O)N2CCN(C(C)CC(=O)O)CC2)cc1 (configuration not stated)	-0.1	-0.8	-15.4	64.7*	-3.4	-0.4
N#Cc1ccsc1NC(=O)c1ccccc1	0.1	-3.2	-12.3	-13.2	nt	nt
CN1CCN(CC(=O)Nc2c3c(nc4c2CCC4)CCCC3)CC1	-0.1	-0.5	2.9	74.3*	3.6	4.0
O=[N+]([O-])c1ccc(S(=O)(=O)N2CCN(Cc3cccc(Cl)c3)CC2)cc1	-0.2	-0.1	7.9	64.3*	8.7	10.6
CN1CC(=O)N2CCN(C(=O)c3ccccc3Cl)C[C@@H]2C1=O	0.8	-0.3	7.5	53.8*	-1.9	-4.0
SMILES	FBW7 activator	GPR151 activ	TEAD-YAP block	MITF inh	MITF inh conf	AS interf ctr	others
O=C(CSc1ccc([N+](=O)[O-])cn1)Nc1ccc(Oc2ccccc2)cc1	0.7	-1.2	-15.2	-7.2	nt	nt
CC(=O)CC1=C(C(=O)O)N2C(=O)C(N)C2SC1 (configuration not stated)	0.1	-0.2	10.9	60.6*	29.7*	0.2	AS interf DR=>6.48
COc1ccc(NS(=O)(=O)c2ccc(Br)c(C)c2)cc1S(N)(=O)=O	0.0	1.2	-2.7	5.2	nt	nt
O=S(=O)(c1ccc(Br)cc1)n1c(SCc2cccc(F)c2)nc2ccccc21	0.1	0.4	-58.3	110.0*	-11.4	-6.5
Cc1ccc(S(=O)(=O)N2CCN(Cc3ccccc3Br)CC2)cc1	0.1	-1.6	6.2	60.5*	13.4	15.2
CCOC(=O)c1c(-c2ccc(C)cc2)csc1NC(=O)CCN1CCN(CC)CC1	0.0	-0.4	-3.6	52.6*	4.3	2.8
CC(C)(C)c1ccc(S(=O)(=O)N2CCc3nc4ccccc4c(C(=O)O)c3C2)cc1	-0.1	-0.4	-4.9	50.6*	-7.1	-1.7
COc1ccccc1/C=N/NC(=O)c1[nH]nc(-c2ccccc2)c1C	0.0	-1.8	-59.2	10.4	nt	nt
CCCCS(=O)(=O)C1CCCCC1OC(=O)CCN1CCCCC1 (configuration not stated)	0.2	-1.5	8.6	50.7*	15.1	-0.2
Cc1cc(NC(=O)c2ccccc2C)ccc1I	0.0	-2.6	-76.0	-17.1	nt	nt
